Test results as given in PubChem BioAssay (NCATS).
A number with no mark means an inactive call. No rule for the calls is given here.

Test system: HIV-1 nucleocapsid protein NCp7 (binding to TG oligonucleotide)
Assay: HIV Nucleocapsid (AID 346);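 also: potency is for inhibitors that block NC binding and lower polarization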
Conditions: HIV-1 NC / fluorescein-TGTGTGTG probe, fluorescence polarization
How it was run: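 Fluorescence polarization binding of 100 nM HIV-1 NC to 10 nM fluorescein-labelled TG4xF oligonucleotide. Buffer was Hepes pH 7.5 with 250mM NaCl, 1uM ZnCl2, TCEP and 2-mercaptoethanol. Compounds were incubated 1 hr at room temperature before the read.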
Potency is read from the fitted curve at half-maximal effect.

Structure (SMILES)	Potency [µM]
Cc1noc(C)c1C(=O)N1CCC2(CC1)CN(C(=O)Nc1cccc(F)c1)C2	> 20
O=C(c1cc(C(F)(F)F)cc(C(F)(F)F)c1)N1CCC2(CCCN(c3ccccc3)C2)CC1	> 20
CC(=O)N1CCC2(CC1)CN(C(=O)Nc1cccc(C#N)c1)C2	> 20
Clc1ccccc1-c1nccc(NCc2ccccc2)n1	> 20
O=C(c1ccco1)N1CCC2(CC1)CCN(c1ncccn1)CC2	> 20
COc1ccc2[nH]cc(CCNc3ncncc3-c3ccc(C(=O)N(C)C)cc3)c2c1	> 20
Cn1cccc1C(=O)N1CCC2(CCCN(C(=O)Nc3cccc(C#N)c3)C2)CC1	> 20
O=C(c1cccc(F)c1)N1CCC2(CC1)CN(Cc1ccccc1)C2	> 20
CN(Cc1ccco1)c1nc(-c2cccc(C#N)c2)nc2ccccc12	> 20
COc1ccc2[nH]cc(CCNc3cc(-c4ccccc4Cl)ncn3)c2c1	> 20
CN(C)Cc1ccccc1-c1nc(NCc2cccs2)c2ccccc2n1	> 20
COC(=O)N1CCC2(CCN(Cc3ccccc3OC)CC2)CC1	> 20
Cc1noc(C)c1-c1nccc(NCCN2CCOCC2)n1	> 20
N#CCCn1c(=O)c(-c2ccc(Cl)cc2)nc2cnc(OCc3ccccc3)nc21	> 20
COCCNc1ncnc2ccc(-c3ccccc3CN(C)C)cc12	> 20
COc1cccc(Cn2c(=O)c(-c3ccc(Cl)cc3)nc3cnc(OC)nc32)c1	> 20
O=c1c(-c2cccs2)nc2cncnc2n1C1CC1	> 20
CN(C)c1ccc(-c2cc(Nc3ccc(F)cc3)ncn2)cc1	> 20
COc1ccc(-c2nc3cnc(N4CCOCC4)nc3n(C[C@H]3CCCO3)c2=O)cc1	> 20
O=C(c1csnn1)N1CCC2(CC1)CCN(C(c1ccccc1)c1ccccc1)CC2	> 20

Structure (SMILES)	Potency [µM]
Cn1cccc1C(=O)N1CCC2(CCCN(C(=O)Nc3ccccc3)C2)CC1	> 20
Cc1cccc(CNc2cc(-c3ccccc3Cl)ncn2)c1	> 20
CC(C)NC(=O)N1CCC2(CC1)CCN(C(=O)c1cccc(F)c1)CC2	> 20
N#Cc1cccc(-c2cc(NCc3ccccc3)ncn2)c1	> 20
COc1cccc(Cn2c(=O)cnc3cnc(N(C)C)nc32)c1	> 20
COc1ccc(Oc2ncc3nc(-c4cccs4)c(=O)n(C)c3n2)cc1	> 20
O=c1c(-c2ccc(F)cc2)nc2cnc(Oc3cccc(Cl)c3)nc2n1C1CC1	> 20
COc1cccc(-c2cc(NCc3cccnc3)ncn2)c1	> 20
CS(=O)(=O)N1CCC2(CCN(C(=O)Nc3cccc(F)c3)CC2)CC1	> 20
COc1ncc2nc(-c3cc(F)cc(F)c3)c(=O)n(Cc3cccs3)c2n1	> 20
Fc1ccc(Nc2ncncc2-c2ccoc2)cc1	> 20
O=C(Oc1ccccc1)N1CCC2(CC1)CN(c1ccccn1)C2	> 20
O=C(c1cnccn1)N1CCC2(CC1)CN(Cc1cc(C(F)(F)F)cc(C(F)(F)F)c1)C2	> 20
CN(C)c1ccc(-c2nc(NC3CCNCC3)c3ccccc3n2)cc1	> 20
CN(C)C(=O)c1ccc(-c2ccc3ncnc(NCc4ccccc4)c3c2)cc1	> 20
O=c1c(-c2ccc(Cl)cc2)nc2cnc(Nc3ccccc3)nc2n1C1CC1	> 20
Cn1c(=O)c(-c2cc(F)cc(F)c2)nc2cnc(Oc3ccccc3)nc21	> 20
CCNc1ncc2nc(-c3cccs3)c(=O)n(C)c2n1	> 20
Cc1cnc(CNc2ncncc2-c2ccc(C(=O)N(C)C)cc2)cn1	> 20
O=C(c1cccc(F)c1)N1CCC2(CCCN(c3ccncc3)C2)CC1	> 20
